In all, about 48,000 compounds went through this assay and about 13,000 (27%) showed an effect of 50% or more. The list shows a part of the results.
Test system: Wolbachia pipientis
Test: Anti-Wolbachia Cell-Based Screen
Assay type: functional
Parameters: scale not given: in the data most compounds retested in dose-response had high values
Conditions: 5 µM

Compared with `CCOC(=O)c1nc(CN2CCC(NC(=O)C(C)C)CC2)cs1`, `CC(Cn1cccn1)NC(=O)N1CCC(NS(C)(=O)=O)CC1` (stereo unspecified) is higher in “Percent Effect” value: -9.152% for the first, 10.97% for the second.

First: O[C@@H]1Cc2ccccc2[C@@H]1Nc1ncccc1F
Second: O=C(Cn1cccc2oc(=O)nc1-2)NCC1Cc2ccccc2O1 (stereo unspecified)
The “Percent Effect” value of the first is lower: -3.78% for the first, -3.762% for the second.

First: COC(=O)c1sccc1S(=O)(=O)N1CCC(Oc2cnccn2)CC1
Second: CS(=O)(=O)N1CCC(Oc2cnccn2)CC1
The “Percent Effect” value of the first is higher: 2.794% for the first, -17.13% for the second.

Going from `Cc1n[nH]c(C)c1S(=O)(=O)N1CCC(Oc2cnccn2)CC1` to `Cc1noc(C)c1S(=O)(=O)N1CCC(Oc2cnccn2)CC1`, the “Percent Effect” value falls from 120.8% to 11.35%.

Compared with `O=S(=O)(c1ccc(F)cc1)N1CCOC[C@H](Oc2cnccn2)C1`, `O=S(=O)(c1ccc(Cl)cc1)N1CCOC[C@H](Oc2cnccn2)C1` is higher in “Percent Effect” value: -9.472% for the first, -1.113% for the second.

First: O=S(=O)(N1CCOCC1)N1CCC(Oc2cnccn2)CC1
Second: O=S(=O)(N1CCCCC1)N1CCC(Oc2cnccn2)CC1
The “Percent Effect” value of the first is higher: 115% for the first, 106.7% for the second.

Compared with `Cc1ccc(S(=O)(=O)N2CCC(Oc3ccccn3)CC2)c(C)c1`, `CN(C)S(=O)(=O)N1CCC(Oc2cnccn2)CC1` is higher in “Percent Effect” value: 1.938% for the first, 2.095% for the second.

Going from `CC1CCN(S(=O)(=O)N2CCC(Oc3cnccn3)CC2)CC1` to `O=C(CCc1nccs1)N1CCC(N2CCNC2=O)CC1`, the “Percent Effect” value falls from 109.5% to -13.84%.

Going from `COc1ccc(C2CCCN2c2ccnc(C)c2Cl)c(OC)c1` (stereo unspecified) to `COc1c(C2CCCN2C(=O)c2ccc3cc[nH]c3c2)c(C)nn1C` (stereo unspecified), the “Percent Effect” value rises from -16.05% to -0.02537%.

Going from `CC(=O)N(C)Cc1nn(C)c2c1CN(Cc1ccsc1)C2.O=C(O)C(F)(F)F.O=C(O)C(F)(F)F` to `COCCO[C@H]1CCN(Cc2ccsc2)[C@H]1Cc1cccnc1.O=C(O)C(F)(F)F.O=C(O)C(F)(F)F`, the “Percent Effect” value rises from -3.994% to 103.2%.

First: O=C(O)C(F)(F)F.O=C([C@@H]1COC[C@H]2CN(C3CCCC3)C[C@H]21)N1CCCCO1
Second: O=C(O)C(F)(F)F.O=C(O)C(F)(F)F.O=C(O)C(F)(F)F.c1cncc(CN2CC[C@@H]3O[C@H](COCCN4CCCC4)CC[C@@H]32)c1
The “Percent Effect” value of the first is lower: 2.547% for the first, 86.61% for the second.

First: O=C(O)C1CCN(c2nc3c(-c4ccccc4F)csc3c(=O)[nH]2)CC1
Second: O=C(CCc1ccccc1)N1CCC(N2CCNC2=O)CC1
The “Percent Effect” value of the first is lower: -3.996% for the first, 0.2283% for the second.

Going from `CS(=O)(=O)NCCCNc1ccc(C(F)(F)F)cc1C#N` to `COCCO[C@@H]1CCN(C(=O)c2ccc(C)o2)[C@@H]1Cc1cccnc1.O=C(O)C(F)(F)F`, the “Percent Effect” value rises from -7.983% to 18.38%.

First: O=C1OCCN1CCNCC1(O)CCCN(CCC2CCCCC2)C1=O (stereo unspecified)
Second: O=C(CCCc1cccs1)N1CCC(N2CCNC2=O)CC1
The “Percent Effect” value of the first is lower: 3.585% for the first, 94.13% for the second.

Compared with `CN(C)C(=O)c1nc2c(n1C)CCN(Cc1ccccc1)C2`, `COc1ccc(CNC(=O)NC2CCN(c3ccccc3)C2=O)cc1` (stereo unspecified) is lower in “Percent Effect” value: 0.7909% for the first, -1.645% for the second.

First: CNC(=O)CNC(=O)CC1C(=O)NCCN1Cc1ccccc1C (stereo unspecified)
Second: O=C(CCc1cccs1)N1CCCC(N2CCNC2=O)C1 (stereo unspecified)
The “Percent Effect” value of the first is lower: -0.8934% for the first, 103.5% for the second.

Compared with `Cn1cc(CN2CC[C@H]3O[C@@H](COCc4cccnc4)CC[C@H]32)cn1.O=C(O)C(F)(F)F.O=C(O)C(F)(F)F`, `O=C(O)C(F)(F)F.O=C(O)C(F)(F)F.O=C(O)C(F)(F)F.c1ccc(COC[C@H]2CC[C@H]3[C@H](CCN3Cc3cccnc3)O2)nc1` is higher in “Percent Effect” value: -19.84% for the first, -5.696% for the second.

First: COCCO[C@H]1CCN(Cc2cccs2)[C@H]1Cc1cccnc1.O=C(O)C(F)(F)F.O=C(O)C(F)(F)F
Second: COCCO[C@H]1CCN(Cc2cccnc2)[C@H]1Cc1cccnc1.O=C(O)C(F)(F)F.O=C(O)C(F)(F)F.O=C(O)C(F)(F)F
The “Percent Effect” value of the first is lower: -0.3476% for the first, 107.4% for the second.

First: Cc1[nH]c2c(F)cccc2c1CC(=O)NCCCc1csc(N)n1
Second: Cc1c(CNC(=O)NCc2cccc(-n3cncn3)c2)cnn1C
The “Percent Effect” value of the first is lower: -2.894% for the first, -0.3036% for the second.

First: COc1cc(C)c(NC(=O)CCn2cccc2)cc1OC
Second: COc1ccc(NC(=O)CCn2nc(-c3cccs3)oc2=O)cc1OC
The “Percent Effect” value of the first is lower: 27.33% for the first, 106% for the second.

Going from `O=c1oc(-c2cccs2)nn1CC1(O)CCCCC1` to `COC(=O)c1cccc(OCCn2nc(-c3cccs3)oc2=O)c1`, the “Percent Effect” value rises from -6.599% to 2.853%.

First: COc1cc(NC(=O)CCn2nc(-c3cccs3)oc2=O)cc(OC)c1
Second: COc1c(C2CCCN2C(=O)c2sccc2C#N)c(C)nn1C (stereo unspecified)
The “Percent Effect” value of the first is higher: 106.6% for the first, -24.73% for the second.

First: Cc1cc(C)n2nc(C(=O)N3CCCC4(CCOC4)C3)cc2n1 (stereo unspecified)
Second: Cc1nn(C)c(C)c1C1CCCN1C(=O)c1ccc(NC2CC2)nc1 (stereo unspecified)
The “Percent Effect” value of the first is higher: -5.928% for the first, -8.845% for the second.

Compared with `COC(=O)C(C)(C)C(C)(C)NC(=O)Nc1nnc(-c2ccccn2)s1`, `CC(C)c1ncc(C(=O)N(C)c2ccc(Br)cn2)s1` is higher in “Percent Effect” value: -11.99% for the first, 0.7212% for the second.

First: CCOc1ccc(C(=O)N2CCCC2c2c(C)nn(C)c2Cl)cn1 (stereo unspecified)
Second: CCOc1ccc(C(=O)N2CCCC2c2c(C)nn(C)c2OC)cn1 (stereo unspecified)
The “Percent Effect” value of the first is higher: 128% for the first, 122.4% for the second.

Going from `COc1c(C2CCCN2C(=O)c2ccc(C#N)cc2)c(C)nn1C` (stereo unspecified) to `COc1c(C2CCCN2C(=O)c2ccc(O)nc2)c(C)nn1C` (stereo unspecified), the “Percent Effect” value falls from 98.09% to 97.38%.

Compared with `COc1c(C2CCCN2C(=O)c2ccc3[nH]cnc3c2)c(C)nn1C` (stereo unspecified), `COc1c(C2CCCN2C(=O)c2ccoc2)c(C)nn1C` (stereo unspecified) is lower in “Percent Effect” value: 128.2% for the first, 3.459% for the second.

First: Cc1cc(C(=O)N2C[C@@H]3CCCO[C@@H]3[C@H](N(C)C(C)C)C2)c(C)[nH]1
Second: CC1=N[C@@]2(CC[C@@H]3CN(C(=O)NCC(C)C)C[C@@H]32)C(=O)N1C
The “Percent Effect” value of the first is lower: -3.882% for the first, 7.686% for the second.

Compared with `Cc1noc(NC(=O)c2ccc(Br)s2)n1`, `Cc1nn(C)c(Cl)c1C1CCCN1C(=O)c1ccc(O)nc1` (stereo unspecified) is higher in “Percent Effect” value: 1.553% for the first, 94.29% for the second.

Compared with `Cc1nn(C)c(Cl)c1C1CCCN1C(=O)c1ccc(C(N)=O)cn1` (stereo unspecified), `O=C(Nc1nccs1)N1CCCC(N2CCNC2=O)C1` (stereo unspecified) is lower in “Percent Effect” value: 118.3% for the first, -14.98% for the second.

Compared with `Cc1cc(CN2CCC(C3CCN(CCc4ccccc4)CC3)C2)[nH]n1` (stereo unspecified), `O=C1NCCN1C1CCN(CCc2cccs2)CC1` is higher in “Percent Effect” value: -2.584% for the first, 3.932% for the second.

First: CC(C)CN1C[C@@H]2OCC(=O)N(c3ccccc3)[C@@H]2C1
Second: O=C(CCc1cccs1)N1CCC(N2CCNC2=O)CC1
The “Percent Effect” value of the first is lower: -2.791% for the first, 8.278% for the second.

First: O=C(CCc1ccsc1)N1CCC(N2CCNC2=O)CC1
Second: O=C(CCc1nccs1)N1CCCC(N2CCNC2=O)C1 (stereo unspecified)
The “Percent Effect” value of the first is higher: 88.84% for the first, -19.11% for the second.

Reference: ChEMBL document CHEMBL3988442, “University of Dundee, Small-Polar-MMV Screening Library” (2021)
